Test results published in the supplement of paper PMC10849652.
The full data set covers some 8,800 targets. This sample favours those with a hit. About 0.5% of all pairs of compound and target were hits.

Assays:
Test in all cases: log2 fold change, soluble protein after heating vs DMSO (PISA); higher = thermal stabilisation; K562 lysate, 10 uM; active = over 0.2 and 3.5 SD of the protein, either way, in both replicates (recomputed)
alvocidib = compound: CN1CC[C@H](c2c(O)cc(O)c3c(=O)cc(-c4ccccc4Cl)oc23)[C@H](O)C1 [alvocidib]
Summary of the method: (§1)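 K562 pellets were dounce-homogenised in PBS pH 7.4 with 1 mM MgCl2, and the crude extract at 1 mg/mL protein was treated with 10 μM compound for 30 min. Aliquots were heated for 3 min across 48°C-58°C, pooled, and brought to 0.5% NP-40 at 4°C; soluble protein was the supernatant after 21,000xg for 90 min. Soluble protein was quantified by TMTpro 16plex LC-MS/MS with channel sums equalised, and reported as log2 fold change in thermal stability against DMSO controls, with values from duplicates.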

Tubastatin A = compound: CN1CCc2c(c3ccccc3n2Cc2ccc(C(=O)NO)cc2)C1 [Tubastatin A]
Summary of the method: as §1

[1] = compound: CNC(=O)C1=CC=CC=C1NC2=NC(=NC=C2Cl)NC3=C(C=C(C=C3)N4CCOCC4)OC
Summary of the method: as §1

defactinib = compound: CNC(=O)c1ccc(Nc2ncc(C(F)(F)F)c(NCc3nccnc3N(C)S(C)(=O)=O)n2)cc1 [defactinib]
Summary of the method: as §1

[2] = compound: CNc1nc(-c2ccc3c(N)n[nH]c3c2)cc(N2C[C@@H](C(=O)NC3CCCCC3)CC[C@H]2C)n1
Summary of the method: as §1

encorafenib = compound: COC(=O)N[C@@H](C)CNc1nccc(-c2cn(C(C)C)nc2-c2cc(Cl)cc(NS(C)(=O)=O)c2F)n1 [encorafenib]
Summary of the method: as §1

[3] = compound: COC(=O)[C@H](CCSC)NC(=O)C1=C(C=C(C=C1)NC[C@H](CS)N)C2=CC=CC=C2
Summary of the method: as §1

alisertib = compound: COc1cc(Nc2ncc3c(n2)-c2ccc(Cl)cc2C(c2c(F)cccc2OC)=NC3)ccc1C(=O)O [alisertib]
Summary of the method: as §1

[4] = compound: COc1cc2nc(-c3cc(F)ccc3O)nc(N[C@@H]3CNC[C@H]3C(C)(C)O)c2cc1OC
Summary of the method: as §1

gefitinib = compound: COc1cc2ncnc(Nc3ccc(F)c(Cl)c3)c2cc1OCCCN1CCOCC1 [gefitinib]
Summary of the method: as §1

lapatinib = compound: CS(=O)(=O)CCNCc1ccc(-c2ccc3ncnc(Nc4ccc(OCc5cccc(F)c5)c(Cl)c4)c3c2)o1 [lapatinib]
Summary of the method: as §1

pictilisib = compound: CS(=O)(=O)N1CCN(Cc2cc3nc(-c4cccc5[nH]ncc45)nc(N4CCOCC4)c3s2)CC1 [pictilisib]
Summary of the method: as §1

crizotinib = compound: C[C@@H](Oc1cc(-c2cnn(C3CCNCC3)c2)cnc1N)c1c(Cl)ccc(F)c1Cl [crizotinib]
Summary of the method: as §1

[5] = compound: C[C@H](C1=CC=C(C=C1)C(=O)NC2=C3C=CNC3=NC=C2)N
Summary of the method: as §1

duvelisib = compound: C[C@H](Nc1ncnc2nc[nH]c12)c1cc2cccc(Cl)c2c(=O)n1-c1ccccc1 [duvelisib]
Summary of the method: as §1

gandotinib = compound: Cc1cc(Nc2cc(CN3CCOCC3)c3nc(C)c(Cc4ccc(Cl)cc4F)n3n2)n[nH]1 [gandotinib]
Summary of the method: as §1

tozasertib = compound: Cc1cc(Nc2cc(N3CCN(C)CC3)nc(Sc3ccc(NC(=O)C4CC4)cc3)n2)n[nH]1 [tozasertib]
Summary of the method: as §1

doramapimod = compound: Cc1ccc(-n2nc(C(C)(C)C)cc2NC(=O)Nc2ccc(OCCN3CCOCC3)c3ccccc23)cc1 [doramapimod]
Summary of the method: as §1

bafetinib = compound: Cc1ccc(NC(=O)c2ccc(CN3CC[C@H](N(C)C)C3)c(C(F)(F)F)c2)cc1Nc1nccc(-c2cncnc2)n1 [bafetinib]
Summary of the method: as §1

[6] = compound: Cc1cccc(CC(=O)N2CCc3c2ccc(-c2cn(C)c4ncnc(N)c24)c3F)n1
Summary of the method: as §1

Measured: log2 fold change

CIP2A (UniProt Q8TCG1)
inactive: alvocidib 0.009 | [1] -0.015 | defactinib 0.003 | [2] -0.074 | encorafenib 0.008 | [3] 0.053 | alisertib -0.004 | [4] -0.014 | gefitinib -0.018 | lapatinib -0.02 | pictilisib -0.045 | crizotinib -0.101 | [5] -0.049 | duvelisib 0.012 | gandotinib -0.218 | tozasertib 0 | doramapimod 0.005 | bafetinib -0.047 | [6] 0.103
active: Tubastatin A -0.294

CNTN4 (UniProt Q8IWV2)
Chain of UniProt Q8IWV2 (Q8IWV2 whole entry, looked up): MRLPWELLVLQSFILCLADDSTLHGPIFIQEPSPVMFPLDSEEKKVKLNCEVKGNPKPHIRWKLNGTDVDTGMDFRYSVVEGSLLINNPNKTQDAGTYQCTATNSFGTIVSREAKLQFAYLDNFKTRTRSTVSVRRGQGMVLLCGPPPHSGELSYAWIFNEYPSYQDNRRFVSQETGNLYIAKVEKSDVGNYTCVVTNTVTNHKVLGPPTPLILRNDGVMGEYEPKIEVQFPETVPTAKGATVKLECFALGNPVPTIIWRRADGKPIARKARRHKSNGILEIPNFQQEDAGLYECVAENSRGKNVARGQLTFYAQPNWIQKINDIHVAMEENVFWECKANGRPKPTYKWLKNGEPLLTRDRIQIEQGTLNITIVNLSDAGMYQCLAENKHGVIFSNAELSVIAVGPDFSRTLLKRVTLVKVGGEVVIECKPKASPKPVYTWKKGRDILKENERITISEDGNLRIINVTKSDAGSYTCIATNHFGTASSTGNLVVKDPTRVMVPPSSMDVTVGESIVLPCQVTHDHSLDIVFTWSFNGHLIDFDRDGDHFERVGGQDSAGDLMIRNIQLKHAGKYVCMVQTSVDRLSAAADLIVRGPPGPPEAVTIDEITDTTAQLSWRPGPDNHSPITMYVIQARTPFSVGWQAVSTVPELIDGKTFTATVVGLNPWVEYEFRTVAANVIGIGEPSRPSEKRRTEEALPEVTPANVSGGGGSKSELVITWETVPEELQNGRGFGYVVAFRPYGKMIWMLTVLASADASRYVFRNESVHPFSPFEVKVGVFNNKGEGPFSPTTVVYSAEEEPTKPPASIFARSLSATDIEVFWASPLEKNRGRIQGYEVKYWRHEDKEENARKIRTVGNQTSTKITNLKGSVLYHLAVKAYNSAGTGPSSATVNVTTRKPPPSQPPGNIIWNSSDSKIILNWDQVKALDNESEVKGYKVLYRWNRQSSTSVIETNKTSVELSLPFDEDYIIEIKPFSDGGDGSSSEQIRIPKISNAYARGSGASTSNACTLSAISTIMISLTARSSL
inactive: alvocidib -0.148 | Tubastatin A 0.185 | [1] 0.021 | defactinib -0.104 | encorafenib -0.193 | [3] 0.124 | alisertib -0.074 | [4] 0.03 | gefitinib -0.022 | lapatinib -0.052 | pictilisib -0.066 | crizotinib -0.268 | [5] -0.432 | gandotinib 0.545 | tozasertib -0.182 | doramapimod -0.067 | bafetinib -0.145 | [6] 0.484

DCTN1 isoform 4 (UniProt Q14203)
inactive: alvocidib 0.3 | Tubastatin A -0.254 | [1] 0.212 | defactinib -0.046 | [2] 0.105 | encorafenib 0.078 | [3] -0.064 | alisertib 0.107 | [4] -0.05 | gefitinib 0.051 | lapatinib -0.039 | crizotinib -0.031 | [5] 0.054 | duvelisib -0.032 | gandotinib 0.121 | tozasertib 0.173 | doramapimod -0.103 | [6] -0.239

CLCN3 (UniProt P51790)
Chain of UniProt P51790 (P51790 whole entry, looked up): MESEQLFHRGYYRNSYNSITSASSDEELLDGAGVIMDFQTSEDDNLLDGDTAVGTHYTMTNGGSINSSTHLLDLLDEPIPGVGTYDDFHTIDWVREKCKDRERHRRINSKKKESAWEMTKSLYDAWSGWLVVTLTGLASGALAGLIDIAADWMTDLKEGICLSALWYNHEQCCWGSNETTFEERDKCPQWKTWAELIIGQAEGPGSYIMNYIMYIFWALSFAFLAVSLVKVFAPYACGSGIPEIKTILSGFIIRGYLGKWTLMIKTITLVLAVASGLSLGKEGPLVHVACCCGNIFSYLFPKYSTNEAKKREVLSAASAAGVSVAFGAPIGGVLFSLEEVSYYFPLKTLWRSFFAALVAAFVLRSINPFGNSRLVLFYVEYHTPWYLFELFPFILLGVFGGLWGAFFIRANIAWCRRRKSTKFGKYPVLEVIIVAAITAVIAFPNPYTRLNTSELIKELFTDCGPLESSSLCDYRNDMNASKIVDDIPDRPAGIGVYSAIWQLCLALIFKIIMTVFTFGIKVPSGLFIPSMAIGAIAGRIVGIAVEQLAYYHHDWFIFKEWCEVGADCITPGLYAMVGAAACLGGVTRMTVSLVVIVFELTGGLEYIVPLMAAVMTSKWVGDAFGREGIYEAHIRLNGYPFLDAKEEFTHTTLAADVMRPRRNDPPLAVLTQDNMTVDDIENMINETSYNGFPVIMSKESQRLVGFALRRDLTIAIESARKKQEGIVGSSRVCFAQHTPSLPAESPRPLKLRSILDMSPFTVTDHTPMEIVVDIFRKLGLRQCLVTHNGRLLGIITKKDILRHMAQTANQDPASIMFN
inactive: alvocidib -0.03 | Tubastatin A -0.012 | [1] -0.042 | defactinib -0.024 | [2] -0.194 | encorafenib 0.05 | [3] 0.003 | alisertib 0.005 | [4] -0.043 | gefitinib 0.029 | lapatinib 0.004 | crizotinib 0.014 | [5] -0.09 | duvelisib -0.017 | gandotinib -0.106 | tozasertib -0.008 | doramapimod 0.033 | bafetinib -0.004 | [6] 0.13

CNOT4 isoform 9 (UniProt O95628)
Chain of UniProt O95628 (O95628 whole entry, looked up): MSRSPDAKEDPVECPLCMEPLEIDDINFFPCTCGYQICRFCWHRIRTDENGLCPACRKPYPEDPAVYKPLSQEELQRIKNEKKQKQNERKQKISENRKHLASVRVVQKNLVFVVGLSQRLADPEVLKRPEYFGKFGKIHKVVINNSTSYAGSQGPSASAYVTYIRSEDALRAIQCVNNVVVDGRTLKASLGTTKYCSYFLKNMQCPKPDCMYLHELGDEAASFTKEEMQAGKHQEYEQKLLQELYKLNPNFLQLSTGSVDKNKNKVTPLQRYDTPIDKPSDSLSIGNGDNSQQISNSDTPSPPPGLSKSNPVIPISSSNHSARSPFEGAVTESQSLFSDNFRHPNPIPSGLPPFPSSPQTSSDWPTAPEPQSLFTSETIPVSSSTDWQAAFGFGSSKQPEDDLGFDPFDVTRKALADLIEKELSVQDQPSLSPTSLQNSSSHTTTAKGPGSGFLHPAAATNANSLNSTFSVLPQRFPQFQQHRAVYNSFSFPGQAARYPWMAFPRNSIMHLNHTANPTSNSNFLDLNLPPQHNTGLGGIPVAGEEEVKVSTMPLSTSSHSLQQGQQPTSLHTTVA
active: [5] -1.01
inactive: alvocidib -0.351 | Tubastatin A 0.04 | [1] -0.087 | defactinib -0.085 | [2] -0.047 | encorafenib 0.037 | [3] 0.003 | [4] 0.002 | lapatinib -0.006 | pictilisib -0.014 | crizotinib 0.077 | duvelisib -0.009 | gandotinib 0.298 | tozasertib 0.04 | doramapimod -0.184 | bafetinib -0.031 | [6] 0.271

DNAH5 (UniProt Q8TE73)
inactive: alvocidib -0.189 | Tubastatin A 0.073 | [1] -0.032 | defactinib -0.014 | [2] -0.051 | alisertib -0.029 | [4] -0.019 | gefitinib 0.052 | lapatinib 0.043 | pictilisib -0.005 | duvelisib -0.051 | gandotinib 0.181 | bafetinib -0.047 | [6] 0.175
active: [5] -0.422

DHX32 (UniProt Q7L7V1)
Chain of UniProt Q7L7V1 (Q7L7V1 whole entry, looked up): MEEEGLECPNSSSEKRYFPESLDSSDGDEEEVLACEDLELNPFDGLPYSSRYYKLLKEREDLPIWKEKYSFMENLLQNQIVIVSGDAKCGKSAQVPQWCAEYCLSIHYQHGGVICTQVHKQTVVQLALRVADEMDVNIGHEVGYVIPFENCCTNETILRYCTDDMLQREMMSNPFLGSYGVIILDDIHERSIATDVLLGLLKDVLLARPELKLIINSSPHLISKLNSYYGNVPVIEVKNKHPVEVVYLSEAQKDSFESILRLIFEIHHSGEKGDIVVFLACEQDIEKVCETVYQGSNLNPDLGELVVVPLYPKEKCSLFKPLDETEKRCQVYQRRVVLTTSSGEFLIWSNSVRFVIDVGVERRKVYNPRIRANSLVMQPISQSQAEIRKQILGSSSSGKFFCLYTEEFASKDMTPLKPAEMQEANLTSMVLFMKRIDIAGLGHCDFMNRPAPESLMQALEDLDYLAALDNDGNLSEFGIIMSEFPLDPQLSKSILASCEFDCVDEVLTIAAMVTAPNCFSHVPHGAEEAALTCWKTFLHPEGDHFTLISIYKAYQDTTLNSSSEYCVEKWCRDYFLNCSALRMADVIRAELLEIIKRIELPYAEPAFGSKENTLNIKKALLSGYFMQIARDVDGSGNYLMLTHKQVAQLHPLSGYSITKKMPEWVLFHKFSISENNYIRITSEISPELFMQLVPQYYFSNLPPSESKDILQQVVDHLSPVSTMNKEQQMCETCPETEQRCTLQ
inactive: alvocidib 0.019 | Tubastatin A 0.027 | [1] 0.044 | defactinib -0.043 | encorafenib 0.062 | [3] 0.048 | alisertib 0.017 | gefitinib 0.02 | crizotinib -0.03 | [5] -0.013 | gandotinib -0.01 | tozasertib 0.108 | doramapimod 0.012 | [6] -0.077

DENND1B (UniProt Q6P3S1)
Chain of UniProt Q6P3S1 (Q6P3S1 whole entry, looked up): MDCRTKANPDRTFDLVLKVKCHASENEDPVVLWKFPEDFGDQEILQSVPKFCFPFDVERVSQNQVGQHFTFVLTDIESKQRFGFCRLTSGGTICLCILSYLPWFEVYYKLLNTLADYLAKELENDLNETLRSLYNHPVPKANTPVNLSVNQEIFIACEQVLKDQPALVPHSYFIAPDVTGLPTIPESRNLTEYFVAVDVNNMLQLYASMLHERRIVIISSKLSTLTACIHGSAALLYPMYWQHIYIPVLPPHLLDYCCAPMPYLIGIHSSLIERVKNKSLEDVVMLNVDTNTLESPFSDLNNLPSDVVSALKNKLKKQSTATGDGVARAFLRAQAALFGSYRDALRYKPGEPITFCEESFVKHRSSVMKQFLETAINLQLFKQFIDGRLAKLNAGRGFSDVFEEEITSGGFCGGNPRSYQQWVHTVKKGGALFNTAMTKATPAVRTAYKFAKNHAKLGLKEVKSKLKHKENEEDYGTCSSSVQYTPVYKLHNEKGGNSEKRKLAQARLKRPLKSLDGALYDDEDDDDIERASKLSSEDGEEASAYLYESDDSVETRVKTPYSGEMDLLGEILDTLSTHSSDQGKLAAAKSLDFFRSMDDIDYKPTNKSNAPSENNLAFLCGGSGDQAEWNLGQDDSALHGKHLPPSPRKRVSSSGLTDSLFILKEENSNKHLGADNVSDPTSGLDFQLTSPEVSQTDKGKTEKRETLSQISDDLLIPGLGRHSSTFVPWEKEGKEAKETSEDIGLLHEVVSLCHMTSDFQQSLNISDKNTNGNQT
inactive: alvocidib 0.074 | Tubastatin A 0.152 | [1] -0.105 | defactinib 0.099 | [2] 0.023 | alisertib -0.146 | [4] -0.226 | gefitinib -0.102 | lapatinib 0.1 | pictilisib 0.096 | crizotinib -0.019 | [5] 0.003 | duvelisib -0.08 | gandotinib -0.194 | doramapimod -0.072 | bafetinib 0.154 | [6] -0.03

DNA2 (UniProt P51530)
Chain of UniProt P51530 (P51530 whole entry, looked up): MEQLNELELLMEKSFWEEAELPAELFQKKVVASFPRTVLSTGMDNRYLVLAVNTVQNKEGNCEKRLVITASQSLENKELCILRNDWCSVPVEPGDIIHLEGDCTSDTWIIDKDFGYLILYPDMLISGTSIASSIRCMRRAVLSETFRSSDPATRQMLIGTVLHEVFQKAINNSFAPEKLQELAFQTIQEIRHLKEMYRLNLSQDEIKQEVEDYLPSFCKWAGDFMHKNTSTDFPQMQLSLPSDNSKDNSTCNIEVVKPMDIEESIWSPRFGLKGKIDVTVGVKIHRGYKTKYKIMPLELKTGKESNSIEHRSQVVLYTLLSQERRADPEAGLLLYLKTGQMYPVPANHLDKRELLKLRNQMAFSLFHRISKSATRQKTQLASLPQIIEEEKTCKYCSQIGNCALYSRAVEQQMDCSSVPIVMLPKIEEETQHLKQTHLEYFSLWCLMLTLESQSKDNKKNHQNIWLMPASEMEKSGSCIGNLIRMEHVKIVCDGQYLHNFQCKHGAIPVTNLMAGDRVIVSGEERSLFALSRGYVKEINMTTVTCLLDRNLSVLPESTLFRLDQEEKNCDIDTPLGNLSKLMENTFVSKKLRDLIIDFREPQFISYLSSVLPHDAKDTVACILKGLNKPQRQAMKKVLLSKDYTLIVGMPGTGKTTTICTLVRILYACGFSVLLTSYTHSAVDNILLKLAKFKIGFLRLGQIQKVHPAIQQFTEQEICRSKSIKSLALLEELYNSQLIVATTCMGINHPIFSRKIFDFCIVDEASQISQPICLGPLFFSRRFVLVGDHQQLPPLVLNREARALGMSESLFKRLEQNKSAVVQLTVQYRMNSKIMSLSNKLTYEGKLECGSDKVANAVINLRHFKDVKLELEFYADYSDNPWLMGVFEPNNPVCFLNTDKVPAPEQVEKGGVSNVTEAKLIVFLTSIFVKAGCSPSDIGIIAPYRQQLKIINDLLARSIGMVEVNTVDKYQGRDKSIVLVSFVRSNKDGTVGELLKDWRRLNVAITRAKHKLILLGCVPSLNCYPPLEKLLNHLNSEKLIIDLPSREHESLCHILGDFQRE
inactive: alvocidib -0.116 | Tubastatin A -0.15 | [1] -0.009 | defactinib -0.039 | [2] -0.035 | encorafenib 0.123 | [3] -0.098 | alisertib -0.007 | gefitinib 0.036 | crizotinib -0.046 | [5] 0.052 | duvelisib -0.02 | gandotinib 0.013 | tozasertib -0.07 | doramapimod 0.051 | [6] -0.017
